Assay results taken from PubChem BioAssay (NCATS).
“And” between values parts separate entries of the source, which are not always exact repeats. Equal values may be shown once. Records with an inconclusive call do not appear. Where a call stands in place of a potency, no number is given. Some compounds were tested as several samples or in several runs, with calls that do not always agree. The source made the active and inactive calls. Calls follow the shape of the dose curve; as a rule, active = well fitted inhibition curve with a large enough effect; inconclusive = small, poorly fitted or top-dose-only effect; inactive = no such curve, though single readings can be large or run the other way.

Test system: not listed separately
Assay: Primary qHTS for inhibitors of nuclear receptor binding SET domain protein 2 (NSD2) in an RCH-ACV wild type WT cells (2C) (AID 1645877); also: nearly all actives have a fitted effect of over 70% in size
Settings: RCH-ACV (leukaemia line) NSD2 WT (2C) viability, CellTiter-Glo, 72 h; series mostly up to 44.9 µM
Potency is read from the fitted curve at half-maximal effect.

SMILES | Potency | activity change, negative = cell killing
CCCCCCCCCCCCCCCC[n+]1ccccc1 | 0.335 µM (active) | 
CCC1=C[C@@H]2CN(C1)Cc1c([nH]c3ccccc13)[C@@](C(=O)OC)(c1cc3c(cc1OC)N(C)[C@H]1[C@@](O)(C(=O)OC)[C@H](OC(C)=O)[C@]4(CC)C=CCN5CC[C@]31[C@@H]54)C2 | 2.1 nM (active) and 162 nM (active) | 
CN1[C@@H]2CC[C@H]1CC(NC(=O)n1c(=O)[nH]c3ccccc31)C2 (stereo partly specified) | inactive | 
Nc1c(I)cc(I)c(C(=O)N(CCC(=O)O)c2ccccc2)c1I | inactive | 
NC(=O)C1(N2CCCCC2)CCN(CCCN2c3ccccc3CCc3ccc(Cl)cc32)CC1 | 8.41 µM (active) | 
O=C(O)CCCC[C@@H]1SC[C@@H]2NC(=O)N[C@@H]21 | inactive | 
CCCc1ccc(OCC(=O)N2CCN(C(=O)COc3ccc(CCC)cc3OC)CC2)c(OC)c1 | inactive | 
OCCc1ccccc1 | inactive | 
NCC[C@H](O)C(=O)N[C@@H]1C[C@H](N)[C@@H](O[C@H]2O[C@H](CN)[C@@H](O)[C@H](O)[C@@H]2O)[C@H](O)[C@@H]1O[C@H]1O[C@H](CO)[C@@H](O)[C@H](N)[C@@H]1O |  | -24.5% [at 0.588 µM] (inactive)
CCC(C(=O)NC(=O)NC(C)=O)c1ccccc1 (stereo unspecified) | inactive | 
Nc1c(NC/C=C\COc2cc(CN3CCCCC3)ccn2)c(=O)c1=O | inactive | 
Nc1ccc2cc3ccc(N)cc3nc2c1 | 1.68 µM (active) | 
CN1CCCN=C1/C=C/c1cccs1 | inactive | 
C=CC[N+]1([C@H]2C[C@H]3[C@@H]4CC[C@H]5C[C@H](OC(C)=O)[C@@H](N6CCCCC6)C[C@]5(C)[C@H]4CC[C@]3(C)[C@H]2OC(=O)CC)CCCCC1 | inactive | 
CC(=O)OCC(=O)Nc1cc(C#N)cc(NC(=O)COC(C)=O)c1Cl | inactive | 
O=C(Nc1ccc(S(=O)(=O)N2CCOCC2)cc1)c1cc(Cl)ccc1NS(=O)(=O)c1ccc(Cl)s1 | inactive | 
O=C1NC2CCCCN2C12CCN(CCCN1c3ccccc3CCc3ccc(Cl)cc31)CC2 (stereo unspecified) | 21.1 µM (active) | 
O=[N+]([O-])c1ccc(-c2nc(-c3ccc(F)cc3)c(-c3ccncc3)[nH]2)cc1 | inactive and 23.1 µM (active) | 
N#Cc1cc(NC(=O)C(=O)O)c(Cl)c(NC(=O)C(=O)O)c1 | inactive | 

SMILES | Potency | activity change, negative = cell killing
CCCCCOc1ccccc1/C(=C\SC)n1ccnc1 | 13.3 µM (active) | 
CC(C)C(=O)OCc1cccc(OC(=O)[C@@H]2N3C(=O)[C@@H](NC(=O)Cc4ccccc4)[C@H]3SC2(C)C)c1 | inactive | 
CCC(=O)O[C@H]1[C@H](O[C@@H]2[C@@H](C)[C@H](O[C@H]3C[C@@](C)(OC)[C@@H](O)[C@H](C)O3)[C@@H](C)C(=O)O[C@H](CC)[C@@](C)(O)[C@H](O)[C@@H](C)C(=O)[C@H](C)C[C@@]2(C)O)O[C@H](C)C[C@@H]1N(C)C | inactive | 
C[C@@]12CCC[C@H]1[C@@H]1CC[C@H]3C[C@@H](O)CC[C@]3(C)[C@H]1CC2 | inactive | 
Cc1cc2nc3ccc(=[N+](C)C)cc-3sc2cc1N | 1.06 µM (active) | 
C[C@@H]1C[C@H]2[C@@H]3CCC4=CC(=O)C=C[C@]4(C)[C@@]3(F)[C@@H](O)C[C@]2(C)[C@@]1(O)C(=O)COC(=O)c1ccncc1 | inactive | 
O=C1CC[C@H](C(=O)N2CCCCC2)N1 | inactive | 
N[C@@H](Cn1ccc(=O)c(O)c1)C(=O)O |  | -0.615% [at 4.96 µM] (inactive)
Cc1ccc(/C=N/n2c(-c3ccccc3)csc2=S)cc1 | inactive | 
COC(=O)C1=C(C)NC(COC(N)=O)=C(C(=O)OC(C)C)C1c1cccc(Cl)c1Cl (stereo unspecified) | 11.9 µM (active) | 
CC(C)N(CCC(=O)c1ccc2ccccc2c1)Cc1ccccc1 | 5.25 µM (active) and 11.6 µM (active) | 
COc1c(C)c2c(c(O)c1C/C=C(\C)CCC(=O)OCCN1CCOCC1)C(=O)OC2 | 0.376 µM (active) | 
COC(=O)[C@H]1[C@H]2C[C@@H]3c4[nH]c5cc(OC)ccc5c4CCN3C[C@H]2C[C@@H](OC(=O)/C=C/c2ccc(O)c(OC)c2)[C@@H]1OC | 4.73 µM (active) | 
CN1CCC(Nc2ncc3ncnc(Nc4ccc(F)c(Cl)c4)c3n2)CC1 | 11.9 µM (active) | 
Nc1cccc2c(N)cccc12 | 3.86 µM (active) | 
COc1cc(C(=O)NC2CCCNC2)cc(OC)c1OC (stereo unspecified) | inactive | 
CC1c2ccccc2CN1NC(=O)c1ccc(Cl)c(S(N)(=O)=O)c1 (stereo unspecified) | inactive | 
CCCCCC[C@@H](CCC)C(=O)O | inactive | 

Biological target: Rap guanine nucleotide exchange factor 3 (Homo sapiens) (UniProt O95398)
Assay: Confirmatory qHTS for antagonist of cAMP-regulated guanine nucleotide exchange factor 3 (EPAC1) (AID 1645880); also: nearly all actives have a fitted effect of over 55% in size
Settings: EPAC1 Rap1B-BODIPY-GDP exchange, fluorescence; series mostly up to 203 µM
Procedure, shortened: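 Released BODIPY-GDP fluoresces less than Rap1-bound BODIPY-GDP; the signal is followed at 480/540 nm at 5-min intervals over 30 min, after 5 min at room temperature. Reactions contain 100 nM EPAC1, 250 nM RAP1B-BODIPY-GDP and 50 uM GDP; results are normalized to ATA and DMSO.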

Rap guanine nucleotide exchange factor 3 (Homo sapiens), sequence (O95398 whole entry, looked up): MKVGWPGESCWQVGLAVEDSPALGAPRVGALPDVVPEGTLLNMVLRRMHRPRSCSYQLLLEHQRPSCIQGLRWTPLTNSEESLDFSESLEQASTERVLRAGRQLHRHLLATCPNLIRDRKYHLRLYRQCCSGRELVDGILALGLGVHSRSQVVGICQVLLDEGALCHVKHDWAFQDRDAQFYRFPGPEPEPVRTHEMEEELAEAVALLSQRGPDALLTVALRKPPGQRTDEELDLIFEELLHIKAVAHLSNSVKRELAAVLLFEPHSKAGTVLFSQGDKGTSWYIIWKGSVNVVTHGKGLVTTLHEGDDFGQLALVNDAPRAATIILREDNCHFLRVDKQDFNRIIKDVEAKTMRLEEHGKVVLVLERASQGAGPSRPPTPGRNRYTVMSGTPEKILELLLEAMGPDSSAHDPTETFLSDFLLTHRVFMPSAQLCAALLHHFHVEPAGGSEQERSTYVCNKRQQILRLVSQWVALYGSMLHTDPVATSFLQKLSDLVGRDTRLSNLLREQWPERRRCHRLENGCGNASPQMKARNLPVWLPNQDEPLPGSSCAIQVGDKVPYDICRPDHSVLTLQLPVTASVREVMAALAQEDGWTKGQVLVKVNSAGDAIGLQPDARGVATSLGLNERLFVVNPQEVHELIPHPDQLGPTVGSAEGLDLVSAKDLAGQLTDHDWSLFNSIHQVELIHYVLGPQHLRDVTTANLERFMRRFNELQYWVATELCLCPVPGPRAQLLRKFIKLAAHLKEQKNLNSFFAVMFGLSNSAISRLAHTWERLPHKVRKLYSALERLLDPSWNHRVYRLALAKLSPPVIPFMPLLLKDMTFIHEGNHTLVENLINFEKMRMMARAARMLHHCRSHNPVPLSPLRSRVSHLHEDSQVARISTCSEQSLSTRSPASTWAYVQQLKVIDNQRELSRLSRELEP

SMILES | Potency
Nc1ccc2cc3ccc(N)cc3nc2c1 | inactive
O=C(Nc1ccc(S(=O)(=O)N2CCOCC2)cc1)c1cc(Cl)ccc1NS(=O)(=O)c1ccc(Cl)s1 | 35.2 µM (active)
CCC(=O)O[C@H]1[C@H](O[C@@H]2[C@@H](C)[C@H](O[C@H]3C[C@@](C)(OC)[C@@H](O)[C@H](C)O3)[C@@H](C)C(=O)O[C@H](CC)[C@@](C)(O)[C@H](O)[C@@H](C)C(=O)[C@H](C)C[C@@]2(C)O)O[C@H](C)C[C@@H]1N(C)C | 12.5 µM (active)
Nc1cccc2c(N)cccc12 | inactive
